Measurements as given in PubChem BioAssay AID602252 (Broad Institute, 2012).
Out of some 300,000 compounds screened, about 2,700 (0.9%) were called active.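 Rule for the calls: active = mean inhibition of at least 30% with at least half of replicates also reaching 30%; inconclusive = no clear call, values can overlap the other calls; inactive = the rest.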 The entries come from a sample that favours actives as a whole.

What follows are compounds tested against Golgi-associated PDZ and coiled-coil motif-containing protein (Homo sapiens) (UniProt Q9HD26) (assay: blockade of CAL PDZ-reporter peptide interaction – biochemical, fluorescence polarization, untagged CAL PDZ, HTS, primary screen (AID 602252;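 note: 0% = DMSO neutral control and 100% = excess unlabeled competitor peptide PRC23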)). Settings: purified CAL PDZ, TMR-peptide fluorescence polarization, 1 h; at 24.9 µM; stronger effect = higher value.

SMILES | inhibition
Cc1cccc(OCC(=O)OCC(=O)Nc2ccc(Cl)cn2)c1 | 74.8% (active)
CC1(c2ccc3ccccc3c2)NC(=O)NC1=O (centres undefined) | -8.76% (inactive)
CN(c1ccc(OCC(=O)NC2=NCCS2)cc1)S(=O)(=O)c1ccc(F)cc1 | 81.4% (active)
O=C(Nc1cccc(S(=O)(=O)N2CCCCC2)c1)c1cncc(Br)c1 | 0.772% (inactive)
O=C(NCCC(=O)N1O[C@@H]2C=C[C@H]1C2)OCC1c2ccccc2-c2ccccc21 | -5.2% (inactive)
Oc1ccc(-c2[nH]ncc2-c2nc3ccccc3s2)c(O)c1 | -4.79% (inactive)
O=C(CSc1cccc[n+]1[O-])c1ccc(Cl)cc1 | 51.8% (active)
COc1ccc(/C=C(/NC(=O)c2ccccc2)C(=O)Nc2cccc(C(=O)O)c2)cc1 | -4.34% (inactive)
COc1cc(C(=O)CCc2ccc3c(c2)OCO3)cc(OC)c1OC | -5.96% (inactive)
C=CC[C@@H](CC(=O)N[C@H](CO)Cc1ccccc1)C(=O)N[C@H](C)COC(=O)[C@@H](CC=C)Cc1ccc(F)cc1 | 4.91% (inactive)
CC1(C)N=C(N)NC(Nc2ccc(Cl)cc2)=N1 | 46.4% (active)
COc1ccc(-c2nc3cc(C)ccn3c2NC2CCCCC2)cc1SC1CCCCC1 | -0.092% (inactive)
COc1ccc(-c2ccc3c(c2)C2CC3CCN2CCC#N)cc1 (centres undefined) | -7.19% (inactive)
CCOC(=O)c1ccc(NC(=S)Nc2cc(C)cc(C)n2)cc1 | -17% (inactive)
CCO[C@H]1OC(C(=O)N2CCOCC2)=C[C@@H](c2ccc3c(c2)OCO3)[C@@H]1CCCO | 31.2% (active)
COC(=O)c1ccc(NC(=O)Nc2ccc(C)cc2)cc1 | -0.88% (inactive)
O=C(Cn1c(-c2cscn2)nc2ccccc21)Nc1ccc(Cl)cc1 | -17.7% (inactive)
CCOc1nc(OCC)nc(-n2cc(-c3ccccc3)nn2)n1 | 145% (active)
COc1ccc2c(CC(=O)Nc3nnc(C4CC4)s3)coc2c1 | -1.76% (inactive)
C[C@H](O)[C@@H]1C(=O)N2CCc3ccc(N4CCOCC4)cc3[C@@H]2C[C@@H]1N(C)C(=O)C(C)(C)C | -2.27% (inactive)
COc1ccc(Cn2cc(CN3CCS(=O)(=O)N(Cc4ccc(-c5cccc(Cl)c5)cc4)C(C)C3=O)nn2)cc1 (centres undefined) | -4.3% (inactive)
Cc1ccc(S(=O)(=O)NCCC(=O)Nc2ccc(C)c(Cl)c2)cc1C | -1.6% (inactive)
Cc1csc(SCC(=O)N(c2ccccc2)C(C)C)n1 | -3.25% (inactive)

SMILES | inhibition
COc1cc(OC)c(C(=O)NNC(=O)c2ccc(NS(=O)(=O)c3cccs3)cc2)cc1OC | -2.8% (inactive)
O=C(CSc1nnc(CNC(=O)c2ccc(F)cc2)o1)Nc1ccc2c(c1)OCO2 | 74.1% (active)
CCOc1ccc(NC(=O)C2CC(=O)N=C(N)S2)cc1 (centres undefined) | -0.069% (inactive)
CCN1CCN(CCNC(=O)c2ccc(/C=C3/Sc4ccccc4N(Cc4cccc(C)c4)C3=O)cc2)CC1 | -8.21% (inactive)
O=S(=O)(Nc1ccc2ccccc2c1)N1CCCCC1 | -5.99% (inactive)
COc1ccc(C)cc1NC(=O)Nc1ccccc1SC | -2.98% (inactive)
COc1cc(OC)cc(-c2cc3ccc(F)cc3cn2)c1 | -1.91% (inactive)
OCCC1CN(Cc2ccc3nsnc3c2)CCN1C1CCCC1 (centres undefined) | 2.19% (inactive)
Cc1cccc(NC(=O)c2cccc(S(=O)(=O)N3CCCC3)c2)n1 | -2.35% (inactive)
COc1ccc(-c2noc(CCC(=O)N3CCN(c4cccc(C)c4)CC3)n2)cc1 | -3.56% (inactive)
O=S(=O)(c1ccc(OCC(O)CN2CCN(c3ccccc3Cl)CC2)cc1)N1CCOCC1 (centres undefined) | -2.34% (inactive)
CN(c1ccccc1)S(=O)(=O)c1ccc(NC(=O)COc2ccccc2)cc1 | -1.05% (inactive)
O=C(CSc1nc2ccccc2c(=O)n1-c1ccccc1F)N1CCOCC1 | -2.27% (inactive)
CCCCCCn1c(SCC(=O)c2ccccc2)nc2c1c(=O)[nH]c(=O)n2C | -0.797% (inactive)
COc1ccc(Cl)cc1C=CC=Nc1ccc(S(N)(=O)=O)cc1 | 1.96% (inactive)
CCOc1ccc(NC(=O)c2nc(SCC)ncc2Cl)cc1 | -1.2% (inactive)
COc1ccc(CC(=O)NC(C)c2ccc(Cl)c(Cl)c2)cc1S(=O)(=O)N1CCOCC1 (centres undefined) | -1.91% (inactive)
Cc1noc(NS(=O)(=O)c2ccc(NC(=O)C34CCC(CC3)C4)cc2)c1C | -5.91% (inactive)
Cc1ccc(C(=O)Nc2ncccc2C)cc1S(=O)(=O)N1CCOCC1 | -3.36% (inactive)
Cc1cccc(C)c1NC(=O)CNC(=O)C1CCCC1 | -2.92% (inactive)
O=C(Nc1cccc(-c2nnc(-c3ccccc3)o2)c1)C1CCCO1 (centres undefined) | -1.93% (inactive)
CN1CCN(S(=O)(=O)c2ccc(N3CCN(c4ccccc4O)CC3)c([N+](=O)[O-])c2)CC1 | -6.2% (inactive)
COc1cc2c(cc1OC)C(Cc1cc(OC)c(OC)cc1[N+](=O)[O-])=NCC2 | -3.58% (inactive)

SMILES | inhibition
COc1ccccc1-c1nnc2n1N=C(c1ccc(OC(F)F)c(OCC3CC3)c1)CS2 | -1.27% (inactive)
COc1cccc2c1C(=O)c1c(O)c3c(c(O)c1C2=O)CC(O)(C(C)=NNC(=O)c1ccc(Cl)c(Cl)c1)CC3OC1CC(N)C(O)C(C)O1 (centres undefined) | -11.4% (inactive)
O=C(NC1CCCC1)C1CC(=O)N(c2ccc(F)cc2)C1 (centres undefined) | 53.1% (active)
O=C(Cn1c(-c2cncs2)nc2ccccc21)NC1CCCC1 | 41.1% (active)
Cc1c(NC(=O)Nc2ccccc2)cccc1[N+](=O)[O-] | -0.291% (inactive)
CC1(C)CC(N2CCN(C(c3ccccc3)c3ccccc3)CC2)=CC(=[N+]2CCCCC2)C1 | 46.7% (active)
COc1ccccc1N1CCN(/N=C/c2ccc(O)cc2O)CC1 | 77.6% (active)
O=C(Nc1cc(S(=O)(=O)Nc2ccc(Cl)cc2)ccc1O)c1ccc(F)cc1F | -2.45% (inactive)
Cc1oc2nc(SCC(=O)Nc3ccc(S(N)(=O)=O)cc3)nc(NC(=O)c3ccccc3)c2c1C | 30.6% (active)
CCc1ccccc1NC(=O)c1ccc2c(c1)CCN2S(C)(=O)=O | 40% (active)
C=CCC[C@H](Cc1ccc(F)cc1)C(=O)OC[C@@H](Cc1c[nH]c2ccccc12)NC(=O)[C@H](CC=C)CC(=O)N[C@H](CO)Cc1ccccc1 | -1.97% (inactive)
O=C(CCc1ccc(S(=O)(=O)N2CCOCC2)cc1)NN=C1CCCCCCC1 | -3.33% (inactive)
C=CCNC(=S)N1CCN(CCN=Cc2c(C)[nH]n(-c3ccc([N+](=O)[O-])cc3)c2=O)CC1 | -1.05% (inactive)
COc1cccc(NC(=O)c2ccccc2SC)c1 | 0.222% (inactive)
CC(C)NC(=O)Nc1cccc2c1O[C@@H](CN(C)S(=O)(=O)c1ccc(F)cc1)[C@@H](C)CN([C@H](C)CO)C2=O | -0.185% (inactive)
C=CCCC(=O)N1C[C@H]2CON(C)[C@H]2C[C@H]1c1cccc(Nc2ccccc2)c1 | 1.45% (inactive)
CC(=O)OCC1(O)CC23CCC4c5ccoc5CCC4(C)C2CCC1C3 (centres undefined) | -3.61% (inactive)
CC(C(=O)N1CCOCC1)N1c2cccc3cccc(c23)S1(=O)=O (centres undefined) | 0.599% (inactive)
Cc1ccc(S(=O)(=O)CCC(=O)OCC(=O)N(C)Cc2ccccc2)cc1 | -0.906% (inactive)
CN(Cc1nc2ccc(F)cc2[nH]1)Cc1nc(CC2CC2)no1 | -5.2% (inactive)
COc1ccc2c(c1)[C@H]1[C@H](CO2)[C@H](c2ccccc2)[C@]2(C)C(=O)Nc3cc(F)c(F)cc3C(=O)N12 | -3.04% (inactive)
C=CC[C@@H](CC(=O)N[C@@H](CO)Cc1ccccc1)C(=O)NCCOC(=O)[C@@H](CC=C)CC(=O)OC(C)(C)C | -4.88% (inactive)
CC(Oc1ccc2c(-c3ccccc3)cc(=O)oc2c1)C(=O)NC(Cc1c[nH]c2ccccc12)C(=O)O (centres undefined) | 1.66% (inactive)

SMILES | inhibition
COc1ccc(Nc2ncnc3ccc(Br)cc23)c(OC)c1 | -10.3% (inactive)
Cc1cn(C2CC(O)C(CO)O2)c(=O)n(CCCc2ccccc2)c1=O (centres undefined) | -2.38% (inactive)
Cc1ccc(S(=O)(=O)N(C)C)cc1NC(=O)CN1c2cccc3cccc(c23)S1(=O)=O | 1.34% (inactive)
O=C(N[C@H]1C/C=C\C(c2cccc(F)c2)N(Cc2ccccc2)C(=O)C1)OCC1c2ccccc2-c2ccccc21 (some centres undefined) | -1.43% (inactive)
O=C(N[C@H]1C/C=C\C(c2ccc(F)cc2)N(Cc2ccccc2)C(=O)C1)OCC1c2ccccc2-c2ccccc21 (some centres undefined) | -2.32% (inactive)
Cc1ccccc1OC/C(O)=C(\C#N)c1nc2ccccc2[nH]1 | 4.87% (inactive)
O=c1oc2ccccc2c(=O)c2ccccc12 | 39.9% (active)
Cc1cccc(CC2(O)C(=O)Nc3ccccc32)n1 (centres undefined) | 3.12% (inactive)
COC[C@@H]1NS(=O)(=O)c2ccc(Br)cc2O[C@H]1c1ccccc1 | -7.2% (inactive)
O=C1NCC(Nc2ccccc2)C(=O)N1 (centres undefined) | 1.56% (inactive)
O=C1NC(c2ccc(-c3ccccc3[N+](=O)[O-])o2)C(C(=O)c2ccc(Cl)cc2)C(O)(C(F)(F)F)N1 (centres undefined) | -0.998% (inactive)
Cc1cccc(OC(=O)c2sc3ncn(C)c(=O)c3c2C)c1 | -1.6% (inactive)
Cc1ccc(C2(C)NC(=O)N(CC(=O)N3CC(=O)Nc4ccccc43)C2=O)cc1 (centres undefined) | -3.12% (inactive)
CCOC(=O)c1sc(NC(=O)c2cc(S(=O)(=O)N3CCOCC3)ccc2C)nc1C | -2.78% (inactive)
COc1ccc(C(=O)NCc2nnc(SCC(=O)Nc3cccc(OC)c3)o2)cc1 | -4.41% (inactive)
CC(=O)Nc1ccc(C(=O)Nc2cc(S(=O)(=O)N3CCOCC3)ccc2N2CCOCC2)cc1 | -4.08% (inactive)
O=[N+]([O-])c1cccc(S(=O)(=O)NCc2ccccn2)c1 | -3.81% (inactive)
C=Cn1c(C(=O)O)ccc1-c1ccc(OC)cc1 | 37.7% (active)
CC(=O)OC1CCC2(C)C(=CCC3C4CC(=O)N(O)C(=O)C4(C)CCC32)C1 (centres undefined) | -3.51% (inactive)
COCCN1C(=O)c2oc3c(C)cc(C)cc3c(=O)c2C1c1cccc(O)c1 (centres undefined) | 47.9% (active)
